Assay [1] deals with Cellular tumor antigen p53 (Homo sapiens) (UniProt P04637). Description: Primary qHTS for small molecule compounds that upregulate eGFP-tagged delta133p53alpha (in N-terminal) cells. (AID 2060322). Also: nearly all actives have a fitted effect of over 75% in size. Also: potency is read from the fitted curve at half-maximal effect.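 As to activation: cells pre-induced with doxycycline then dosed without doxycycline; series mostly up to about 56 µM; 0% = DMSO vehicle and 100% = reference activator.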 To be noted: NCI-H358 eGFP-delta133p53alpha fluorescence, 24 h; activation: stronger effect = higher value. Put shortly:
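NCI-H358 cells pre-induced 24 h with 10 ng/ml doxycycline for eGFP-delta133p53alpha, plated dox-free and exposed 24 h at 37C to titrated compounds. Fixed, Hoechst-stained; gated GFP peak intensity by laser scanning cytometry, normalized to DMSO (0%) and 57.5 uM 5-azacytidine (100%).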
(qHTS replaces the single test concentration by a dilution series.)

For assay [2], the target named is Aldehyde dehydrogenase, mitochondrial (Homo sapiens) (UniProt P05091). As to the kind of experiment: qHTS for Inhibitors of the Aldehyde Dehydrogenase Family (ALDH2) Primary screen (AID 2061308).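 Also: plate controls were vehicle for no effect and reference inhibitor for full effect; nearly all actives have a fitted effect of over 55% in size.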
For assay [3], the target named is Retinaldehyde dehydrogenase 3 (Homo sapiens) (UniProt P47895). Description: qHTS for Inhibitors of the Aldehyde Dehydrogenase Family (ALDH1A3) Primary screen (AID 2061315).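 Also: plate controls were DMSO vehicle for no effect and reference inhibitor for full effect.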

Each structure is given as a SMILES string. Inconclusive results are not listed. Values without a mark were called inactive. The source made the active and inactive calls. Calls follow the shape of the dose curve; as a rule, active = well fitted curve in the direction sought with a large enough effect; inconclusive = small, poorly fitted or top-dose-only effect, or another doubt; inactive = no such curve, though single readings can be large; an effect the other way counts as inactive or inconclusive.

Cellular tumor antigen p53 (Homo sapiens), sequence (P04637 whole entry, looked up): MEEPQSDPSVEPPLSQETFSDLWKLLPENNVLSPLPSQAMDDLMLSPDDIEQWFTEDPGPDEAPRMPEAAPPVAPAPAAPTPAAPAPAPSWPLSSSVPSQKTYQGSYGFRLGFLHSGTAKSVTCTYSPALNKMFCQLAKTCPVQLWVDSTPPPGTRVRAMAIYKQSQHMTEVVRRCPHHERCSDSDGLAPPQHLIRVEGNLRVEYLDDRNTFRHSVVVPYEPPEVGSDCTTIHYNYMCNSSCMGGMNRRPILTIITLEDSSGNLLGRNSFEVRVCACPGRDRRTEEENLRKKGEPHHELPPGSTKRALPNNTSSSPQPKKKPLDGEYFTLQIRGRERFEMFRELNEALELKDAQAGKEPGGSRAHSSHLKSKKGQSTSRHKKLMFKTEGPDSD

For `C[C@@H]1CC2OC(=O)C3=C2C(CCC3O)[C@@]12C[C@@H](c1ccoc1)OC2=O` (some centres undefined), in assay [1], the activation was -8.4%. In addition, the Potency entry in assay [2] and in assay [3] was “inactive” in each case.
On to `O=C1NCc2nc3ccccc3c(=O)n2C1Cc1c[nH]c2ccccc12` (centres undefined), for which, in assay [1], the activation was -7.63%. Also, the Potency result in assay [2] and in assay [3] was “inactive” each time.
For `CC(=O)NC(C(=O)OC1CCC(C)(C)C2CC=C3C(=O)OCC3C12C)C(C)C` (centres undefined), the activation in assay [1] was 9.16%. For the same compound, the Potency entry in assay [2] and in assay [3] was “inactive” throughout.
On to `C[C@@]1(O)[C@H](O)[C@@H](CO)O[C@H]1n1cnc2c(=O)[nH]c(N)nc21`, for which the activation in assay [1] was -12.3%. The Potency result in assay [2] and in assay [3] was “inactive” throughout.
Consider `CC(=O)O[C@H]1CC[C@@]2(C)C(CC[C@@H](C)[C@]23Cc2c(O)cc4c(c2O3)CN([C@@H](CCC(=O)O)C(=O)O)C4=O)C1(C)C` (some centres undefined), for which the activation in assay [1] was 0.763%. Moreover, the Potency result in assay [2] and in assay [3] was “inactive” each time.
For `CC1=CCC[C@@H]2[C@](CCc3ccoc3)(C(=O)O)[C@H](C)CC[C@@]12C`, the activation in assay [1] was -28.2%. The Potency entry in assay [2] and in assay [3] was “inactive” each time.
Regarding `COC(=O)CC(C)(O)CC(=O)OCc1ccc(O[C@@H]2O[C@H](CO)[C@@H](O)[C@H](O)[C@H]2O)cc1` (some centres undefined), the activation in assay [1] is -5.34%. The Potency result in assay [2] and in assay [3] was “inactive” in each case.
On to `CC1(C)C[C@H]2C3=CCC4[C@@]5(C)CC[C@H](O[C@H]6O[C@H](C(=O)O)[C@@H](O)[C@H](O)[C@H]6O[C@H]6O[C@H](CO)[C@@H](O)[C@H](O)[C@H]6O[C@@H]6O[C@H](CO)[C@@H](O)[C@H](O)[C@H]6O)[C@](C)(CO)C5CC[C@@]4(C)[C@]3(C)CC[C@@]2(C)[C@H](O[C@@H]2OC[C@H](O)[C@H](OC3O[C@H](CO)[C@@H](O)[C@H](O)[C@H]3O)[C@H]2O)[C@@H]1O` (some centres undefined), for which the activation in assay [1] is -19.8%. Also, the activity change, negative = inhibition was 2.01% [at 11.2 µM] in assay [2] and 14.7% [at 11.2 µM] in assay [3].
For `CC1(C)CCCC2(C)c3c4c(c(=O)oc(=O)c3=CCC12)=CCC1C(C)(C)CCCC41C` (centres undefined), the activation in assay [1] was -8.04%. Further, the Potency entry in assay [2] and in assay [3] was “inactive” in each case.
In the case of `N#CC1C(=O)Nc2scc(-c3ccc(-c4ccccc4O)cc3)c2C1=O` (centres undefined), in assay [1], the activation was 17%. Further, the Potency result in assay [2] and in assay [3] was “inactive” in each case.
Take `N#CC1C(=O)N=C(c2cc(Cl)ccc2O)C=C1c1cc(OCc2ccccc2)cc(OCc2ccccc2)c1` (centres undefined): in assay [1], the activation was -17.7%. Moreover, the Potency result in assay [2] and in assay [3] was “inactive” throughout.
Regarding `C=C1CCC2C(C)(C)C(O)CCC2(C)C1CCC(C)CCO` (centres undefined), in assay [1], the activation is 6.25%. Besides, the Potency entry in assay [2] and in assay [3] was “inactive” each time.
`NC(=O)c1cnc(NCCc2ccc(O)c(Cl)c2)nc1NCc1ccccc1`: the Potency in assay [1] was 9.53 µM (active). Further, the Potency result in assay [2] and in assay [3] was “inactive” in each case.
For the compound `OCC1=CC[C@@H]2C=CO[C@@H](O[C@@H]3O[C@H](CO)[C@@H](O)[C@H](O)[C@H]3O)[C@H]12`, in assay [1], the activation was -9.92%. Moreover, the Potency entry in assay [2] and in assay [3] was “inactive” in each case.
On to `N#Cc1cc(-c2n[nH]c(-c3ccncc3)n2)ccn1`, for which, in assay [1], the activation is 4.46%. Moreover, the Potency result in assay [2] and in assay [3] was “inactive” each time.
`CC(=O)O[C@H]1CC[C@H](C)[C@@]2(C)[C@H](OC(C)=O)c3c(C)coc3C(=O)[C@H]12`: in assay [1], the activation was -3.82%. Besides, the Potency result in assay [2] and in assay [3] was “inactive” throughout.
As to `OC[C@H]1O[C@@H](OC[C@H]2O[C@@H](OCc3ccccc3)[C@H](O)[C@@H](O)[C@@H]2O)[C@H](O)[C@@H](O)[C@@H]1O`, the activation in assay [1] was -3.82%. The Potency result in assay [2] and in assay [3] was “inactive” in each case.
Consider `C=C1CC2C(C)(CCC(=O)O)C(C(C)(C)O)CCC2(C)C2(C(=O)OC)C(=O)C(C)(O)C(=O)C12C` (centres undefined), for which the activation in assay [1] is -21.4%. Further, the Potency entry in assay [2] and in assay [3] was “inactive” throughout.
`CC(=O)N1CCN(NC(=O)c2ccc(F)cc2)CC1`: the activation in assay [1] was -2.39%. The Potency entry in assay [2] and in assay [3] was “inactive” in each case.
In the case of `CC1CC(=O)C2=C(O1)OC1(C)CCC3C(C)(C)C4OC4C(=O)C3(C)C1C2` (centres undefined), in assay [1], the activation was 16.1%. In addition, the Potency result in assay [2] and in assay [3] was “inactive” throughout.
For `O=C(NOC[C@H](O)CO)c1ccc(F)c(F)c1Nc1ccc(I)cc1F`, in assay [1], the activation was 8.59%. The Potency result in assay [2] and in assay [3] was “inactive” throughout.
`CC1CC(=O)C2=C(CCC3(O)C(O)c4c(O)cccc4C(=O)C23O)C1` (centres undefined): in assay [1], the activation is 12.2%. Moreover, the Potency result in assay [2] and in assay [3] was “inactive” each time.
For the compound `COc1cc(C(C)=O)c(OC)c2c1OC(C)(C)C=C2`, in assay [1], the activation was 6.25%. Further, the Potency result in assay [2] and in assay [3] was “inactive” throughout.
As to `CC(=O)N1CCN(C(=O)Cc2ccc(Nc3ncc(F)c(Nc4ccc(C(=O)Nc5ccccc5Cl)cc4)n3)cc2)CC1`, the Potency in assay [1] was 13.5 µM (active). The Potency entry in assay [2] and in assay [3] was “inactive” each time.
`CC(C)/C=C1/NC(=O)C(C(C)C)n2c1nc1c(O)cccc1c2=O` (centres undefined): the activation in assay [1] was -14.5%. The Potency result in assay [2] and in assay [3] was “inactive” throughout.
With `COc1ccc(C2(O)c3ccccc3NC(=O)C2OC)cc1` (centres undefined), in assay [1], the activation is -2.29%. In addition, the Potency result in assay [2] and in assay [3] was “inactive” in each case.
As to `CC(=O)O[C@H]1C[C@@]2(C)[C@@H](CC[C@H]3[C@@]4(C)C=CC(=O)[C@@H](C)[C@@H]4[C@H](OC(C)=O)C(=O)[C@@]32C)/C1=C(\CCC=C(C)C)C(=O)O`, the activation in assay [1] is -16%. Besides, the Potency entry in assay [2] and in assay [3] was “inactive” each time.
Take `CC1=C2C(O)C(=O)OC(c3ccoc3)C2(C)CCC1O` (centres undefined): the activation in assay [1] was -16%. Besides, the Potency entry in assay [2] and in assay [3] was “inactive” each time.

For the origin of these results see PubChem BioAssay (NCATS).
